High-throughput results from PubChem BioAssay.
In the library only some 3.4% were active in any assay of this set; here they are far more common.
miR-122 sensor – blocks miR-122 activity in Huh7 sensor cells; Huh7 miR-122 Renilla luciferase sensor, 48 h; neutral wells = 0, positive control = 100; activation (reporter increase), % at 12.5 µM; hit rate 0.3% among 340,000;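 active = mean replicate activation score at least 90 and every replicate individually at or above 90; inconclusive = only one of the two criteria met; inactive = neither criterion met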;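 also: higher luciferase means less miR-122 activity so hits act as miR-122 inhibitors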
MITF TRPM1 HTS – MITF TRPM1 promoter activation in melanoma cells; SK-MEL-5 TRPM1-promoter luciferase, 24 h; % of positive control, neutral wells = 0; activation, % at 12.5 µM; hit rate 0.75% among 300,000; AID 588334;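 active = mean activation of at least 80% with every replicate also reaching 80%; inconclusive = mean reaches 80% but some replicate falls short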;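 also: 0% = neutral control wells and 100% = parthenolide positive control wells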
esBAF inh – inhibitors of esBAF chromatin remodeling in mouse ES cells. Bmi1-luciferase knock-in reporter, 24 h; 100% = twice the neutral-well signal. reporter increase, % at 12.5 µM. hit rate 2% among 350,000; in the data active = activation above about 40%; inconclusive = no clear call, values can overlap the other calls;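 also: 0% = median of the plate's neutral control wells and 100% = double that signal; a rise in the Bmi1 reporter signal indicates esBAF inhibition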
Env fusion inh – HIV envelope-mediated fusion inhibition. HeLa-JRFL Env/CEM21 cell fusion, luciferase. inhibition, % at 12.3 µM. hit rate 1.1% among 360,000;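 active = mean replicate inhibition score of at least 50 and every replicate individually at or above 50; inconclusive = only one of the two criteria met; inactive = mean below 50 and not all replicates reaching 50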;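 also: 0% = plate neutral controls and 100% = maraviroc near 300 nM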
Wnt bcat act – activates Wnt/beta-catenin signaling in a reporter cell assay. activator, plate reader. activation, % at 9.35 µM. hit rate 1.2% among 300,000. AID 743398; in the data active = activation above about 30%, passing the limit was not always enough; inconclusive = no clear call, values can overlap the other calls;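 also: 0% = neutral control wells and 100% = positive control wells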
* marks the source's active call; other numbers are inactive results; i = inactive; ? = inconclusive; · = no result given; [ ] = dose if it differs, or a comment.

SMILES	miR-122 sensor	MITF TRPM1 HTS	esBAF inh	Env fusion inh	Wnt bcat act
COc1ccc(C(O)c2nc(-c3cc4ccccc4o3)cs2)cc1 (centres undefined)	-0.5	·	19.3	21.0	1.6
CC(C)NC(=O)N(C)C[C@@H]1Oc2ccc(NC(=O)Cn3cnnn3)cc2C(=O)N([C@@H](C)CO)C[C@@H]1C	0.7[16.7 µM]	·	2.1	-14.2[16.7 µM]	·
C[C@H](CO)N1C[C@H](C)[C@H](CN(C)S(=O)(=O)c2cccs2)OCCCC[C@H](C)Oc2ccc(N(C)C)cc2C1=O	9.8[16.7 µM]	·	2.9	-0.4[16.7 µM]	·
Cc1ccc(-c2cn(-c3ccccc3)c3[n+]2CCCS3)cc1	-8.0	-42.7	-15.3	43.0	-1.1
CC=Cc1ccc2n(c1=O)C[C@@H]1[C@@H](CO)[C@H](C(=O)NCCC)[C@H]2N1C(=O)c1ccccc1F (mixture of isomers)	1.4[16.7 µM]	·	-4.0	·	·
Cc1nn(-c2ccccc2)c(N)c1N=Nc1ccccc1	·	42.8	·	-57.4	0.2
CN(CCCNC(=O)c1cc2c(=O)[nH]c3ccccc3c2n1C)Cc1ccccc1	·	9.3	·	59.1*	-0.6
O=C(COc1ccccc1)Nc1nc2c(s1)CCCC2	-5.7	113.9*	58.0*	-36.3	20.2
Cc1cccnc1Nc1nc(-c2ccc(F)cc2)cs1	-1.8	·	?	-164.4	-3.8
CCCCCn1c(CN2CCN(C(=O)c3ccco3)CC2)nc2c1c(=O)n(C)c(=O)n2C	1.2	·	7.4	3.0	60.7*
O=S(=O)(NCc1ccco1)c1ccc(Cl)cc1Cl	12.0	5.5	1.9	-3.5	0.1
Cc1ccc(COc2ccc(/C=N/O)cc2)cc1	·	42.4	·	-9.7	31.0*
CCCC(=O)Nc1sc(C(=O)Nc2cccc(N)c2)c(C)c1C(=O)OC	-5.0	44.8	7.0	0.4	37.1*
CC(C)N(C(=O)COC(=O)c1ccc(Cl)c(S(N)(=O)=O)c1)C(C)C	·	2.8	·	-12.6	-1.4
Clc1ccccc1OCc1nnc(-c2ccccc2Br)o1	5.1	99.3*	114.8*	·	·
O=C(Nc1ccccc1)NC1CCCCC1	13.6	25.7	46.1*	·	·
CCCCCCn1c(CN2CCN(C(=O)c3ccco3)CC2)nc2c1c(=O)n(C)c(=O)n2C	-1.8	·	4.2	-54.2	-4.1
COC(=O)C[C@@H]1CC[C@@H]2[C@@H](COc3ccc(NC(=O)NCc4ccccc4)cc3C(=O)N2C)O1	12.5[16.7 µM]	·	2.5	-14.4[16.7 µM]	·
O=c1[nH]c(Cc2ccccn2)nc2scc(-c3ccc(Cl)cc3)c12	-2.0	3.0	-0.2	-25.2	6.9
COc1ccc(S(=O)(=O)Nc2ccc3c(c2)C(=O)N([C@@H](C)CO)C[C@@H](C)[C@@H](CN(C)Cc2ccc(C(F)(F)F)cc2)O3)cc1	-13.1[16.7 µM]	·	-0.2	·	·
COC(=O)c1ccc(NS(=O)(=O)c2cc(C)ccc2OC)cc1	149.8*	-4.9	-0.8	·	·
Cc1ccc(S(=O)(=O)NCc2ccccn2)c(C)c1C	43.5	2.4	-5.0	-9.2	-0.7
COC(=O)c1ccc(C(=O)Nc2ccc(C(C)C)cc2N)cc1	22.3	67.8	47.3*	-12.4	·
CC(=O)Nc1ccc(S(=O)(=O)C(C#N)c2nc3ccccc3nc2NCCO)cc1 (centres undefined)	?	0.6	-0.7	-12.8	46.3*
O=C(NC[C@@H]1[C@@H](c2ccccc2)[C@@H](CO)N1C(=O)C1CCC1)NC1CCCC1	14.3[16.7 µM]	·	1.8	·	·
SMILES	miR-122 sensor	MITF TRPM1 HTS	esBAF inh	Env fusion inh	Wnt bcat act
CCCCCN1C=CC(=C2C(=O)c3ccccc3C2=O)C=C1	6.2	-98.1	·	71.6*	-0.2
COc1ccc(S(=O)(=O)Nc2ccc3c(c2)C(=O)N([C@@H](C)CO)C[C@H](C)[C@@H](CN(C)Cc2ccc(Cl)c(Cl)c2)OCCCC[C@H](C)O3)cc1	-6.9[16.7 µM]	·	-2.2	59.4*[16.7 µM]	·
OC1CCN(c2c3c(nc4cc(-c5cccc(F)c5)nn24)CCCC3)CC1	3.5	87.6*	103.6*	·	4.8
COc1ccc(-c2ccc(C(=S)N3CCN(C(C)=O)CC3)o2)cc1	-0.7	11.2	2.9	-21.4	-1.6
Cc1c2ccccc2nc2c(F)c(NCCO)c(F)c(F)c12	0.5	31.9	·	-130.2	-0.5
CCCCOCCCNC(=O)C[C@H]1C[C@@]2(C(=O)OC)C(=C[C@H](C(C)(C)C)O[C@@H]2C)N(Cc2ccc3c(c2)OCO3)C1=O	·	·	·	74.5*	-2.3
CCCc1cn(CC[C@@H]2CC[C@@H](NC(=O)C3CCCC3)[C@@H](CO)O2)nn1	-12.0[16.7 µM]	·	-2.5	0.2[16.7 µM]	·
C[C@@H]1CN([C@@H](C)CO)C(=O)c2cc(NC(=O)Cc3ccccc3)ccc2O[C@@H](C)CCCCO[C@H]1CN(C)Cc1ccc(C(F)(F)F)cc1	-8.3[16.7 µM]	·	-0.9	63.9*[16.7 µM]	·
CN(C)c1ccc(CNc2nc3ccccc3n2C)cc1	-1.7	·	48.0*	i	3.0
Cn1c(NCc2ccccc2O)nc2ccccc21	-5.6	?	52.7*	-142.0	13.4
COc1cc(-c2ccc3c(=O)c4ccccc4sc3c2)cc(OC)c1OC	4.2	64.7	47.2*	-6.4	2.8
O=C(NCCc1ccccc1)c1ccc(-c2cccnc2)c2ccoc12	-3.5	·	43.6*	·	18.0
C(=N\Nc1nc2ccccc2[nH]1)/c1ccc2c(c1)OCCO2	0.8	·	·	-103.2	34.7*
CCC(C)(C)NC(=O)C(c1ccc(OC)cc1)N(Cc1ccco1)C(=O)CCC(=O)Nc1cc(C)on1 (centres undefined)	-10.8	-7.8	8.7	33.9*	-8.4
COCc1cc(C)nc2sc(C(=O)Nc3ccc(OC)cc3)c(N)c12	-5.2	·	32.8	-145.9	4.6
COC(=O)c1cnn(-c2cc(Oc3ccccc3)ncn2)c1N	-5.6	59.4	21.8	·	·
CCOC(=O)N/N=C/C(Cl)=C/c1ccccc1	2.0	74.8	56.0*	-30.9	15.9
COc1ccc(C2N(C(C)=O)CCN2S(=O)(=O)c2ccc(C)cc2)cc1 (centres undefined)	6.3	0.8	-2.9	0.5	1.7
CCC(SC1=N/C(=C/c2ccccc2)C(=O)N1c1ccccc1)C(=O)Nc1cc(C)on1 (centres undefined)	340.5*	5.1	7.4	3.2	-5.1
COc1ccc(S(=O)(=O)Nc2ccc3c(c2)C(=O)N([C@H](C)CO)C[C@H](C)[C@@H](CN(C)C(=O)CCCN(C)C)OCCCC[C@H](C)O3)cc1	1.0[16.7 µM]	·	6.9	2.4[16.7 µM]	·
COc1ccc(NC(=O)c2c(Cl)nc3ccccn23)cc1	-3.9	6.4	3.8	-8.4	·
CN(C)CCCNc1cc(C(C)(C)C)nc2c(-c3ccccc3)cnn12	0.2	·	·	-47.6	43.4*
CO[C@H]1CN(C)C(=O)c2ccc(NC(=O)NC(C)C)cc2OC[C@@H](C)N(C(=O)CC2CC2)C[C@@H]1C	·	·	-0.9	21.9[16.7 µM]	·
